Screening data as filed in PubChem BioAssay.
The list is not random: actives were taken first. Their share in the collection is about 3.5%.
GPR151 activ – activators of human GPR151, primary screen, cell-based, PathHunter beta-arrestin, luminescence. AID 1508602, 2020. G-protein coupled receptor 151 (Homo sapiens), Q8TDV0. activation, % at 11.2 µM. PathHunter beta-arrestin GPR151 cells. hit rate 1% among 650,000; in the data active means activation above about 4.9%;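 further: 0% = median of compound wells and 100% = cells with positive control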
FBW7 act – FBW7 E3 ligase activators, primary screen, biochemical, AlphaScreen, human | F-box/WD repeat-containing protein 7 (Homo sapiens), Q969H0 | AlphaScreen FBW7–phospho-cyclin E peptide binding, activator screen | normalized activity (activation), % at 26.1 µM | hit rate 0.13% among 650,000 | AID 1259310, 2017; in the data active means normalized activity above about 1.9%;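 further: purified mutant Fbw7 with reduced substrate affinity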
TEAD-YAP block – TEAD-YAP interaction inhibition, primary screen, TEAD-YAP interaction inhibitor project, luminescence, HEK-TIYL cells | AID 1259422, 2018 | TEAD-Gal4/YAP UAS-luciferase luminescence | hit rate 1.4% among 640,000 | inhibition, % at 9.12 µM; in the data active means inhibition above about 32%;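 further: 0% = median of test compound wells and 100% = reference inhibitor wells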
MITF inh – MITF inhibitors, primary screen, biochemical, AlphaScreen, human; Microphthalmia-associated transcription factor (Homo sapiens), O75030; AlphaScreen MITF homodimerization, bead proximity signal; inhibition, % at 2.6 µM; hit rate 0.91% among 650,000; AID 1259374, 2018; in the data active means inhibition above about 50%;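 further: 0% = vehicle wells with protein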
Target sequence (O75030 whole entry, looked up): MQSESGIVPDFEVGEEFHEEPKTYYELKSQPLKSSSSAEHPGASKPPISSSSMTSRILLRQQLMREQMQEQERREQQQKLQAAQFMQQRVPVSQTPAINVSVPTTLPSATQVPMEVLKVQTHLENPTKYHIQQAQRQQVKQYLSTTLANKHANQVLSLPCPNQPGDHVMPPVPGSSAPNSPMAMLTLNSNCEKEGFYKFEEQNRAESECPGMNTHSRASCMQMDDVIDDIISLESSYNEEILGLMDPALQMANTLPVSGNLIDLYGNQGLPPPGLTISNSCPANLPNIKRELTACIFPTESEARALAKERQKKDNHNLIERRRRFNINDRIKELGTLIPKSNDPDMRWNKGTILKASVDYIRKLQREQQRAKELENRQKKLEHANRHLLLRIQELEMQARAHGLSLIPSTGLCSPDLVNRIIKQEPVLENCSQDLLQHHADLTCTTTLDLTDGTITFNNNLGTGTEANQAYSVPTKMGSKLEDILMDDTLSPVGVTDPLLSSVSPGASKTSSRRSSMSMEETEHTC
MITF inh conf – MITF inhibitors, retest of hits, confirmation, biochemical, AlphaScreen, triplicate. AID 1259372, 2018. shares compounds with MITF inh. hit rate 16% among 4,700. AlphaScreen MITF homodimerization, biotin/His-MITF beads. inhibition, % at 2.6 µM;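 active means inhibition above a cutoff derived from the DMSO control wells, cut at about 28% in these data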;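 further: 0% = MITF dimer wells with DMSO only; inhibitors lower the bead chemiluminescence by keeping MITF from dimerizing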
AS interf DR – AlphaScreen optical interference compounds, dose response, counter-screen, biochemical, HTS | AID 1259373, 2018 | IC50, µM | hit rate 6% among 480 | AlphaScreen optical interference counterscreen, cell-free | shares compounds with MITF inh; call rule not given here
AS interf ctr – AlphaScreen optical interference compounds, counter-screen for MITF inhibitor project, biochemical, triplicate; shares compounds with MITF inh; LysRS AlphaScreen counterscreen, signal interference; inhibition, % at 2.6 µM; hit rate 7.6% among 4,700; AID 1259376, 2018;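 active means inhibition above a cutoff derived from the DMSO control wells, cut at about 30% in these data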
* hit, by the source's call; . = not tested or not shown.

SMILES	GPR151 activ	FBW7 act	TEAD-YAP block	MITF inh	MITF inh conf	AS interf ctr	others
COc1ccc2nc(NC(=O)CCCNC(=O)Cn3cnc4sc5c(c4c3=O)CCCC5)sc2c1	-2	0	-14	2	.	.
Cc1cc(C)c(OCCOCCN2CCNCC2)c(C)c1	-1	0	-1	10	.	.
Cc1[nH]c(=O)[nH]c1C(=O)CCCCC(=O)O	1	0	8	121*	113*	95*
CC1CCN(c2nc3c(c(=O)[nH]2)CN(Cc2cccc4cccnc24)CC3)CC1	1	0	7	10	.	.
COc1ccccc1CN1CCN(C2CCCCC2)CC1	-1	0	-1	70*	-5	-4
COc1ccc(S(=O)(=O)N2CCCOC2CNC(=O)C(=O)NCCC(C)C)cc1 (stereo unspecified)	0	0	5	5	.	.
CCOC(=O)c1c(NC(=O)CSc2nnc(-c3ccco3)o2)sc(C(C)=O)c1C	0	0	-6	0	.	.
O=C(Cn1ncc2c(=O)oc3ccccc3c21)N1CCN(c2ccccc2)CC1	1	0	2	7	.	.
C#CCN1C(=O)S/C(=C/c2cccc([N+](=O)[O-])c2)C1=O	0	0	4	-25	.	.
O=C(CN1CCSCC1)N/N=C/c1cccc(C(F)(F)F)c1	-1	1	-2	56*	8	6
Cc1ccc(S(=O)(=O)N2CCN(CC(=O)Nc3cc(Cl)ccc3C)CC2)cc1C	4	0	3	53*	-10	-6
Cc1ccc(S(=O)(=O)NC(=O)N(Cc2ccccc2)Cc2ccco2)cc1	-1	0	-2	15	.	.
COc1ccc(OC)c(-n2c(CNC(=O)c3cccs3)nnc2SCC(=O)Nc2cccc(C)c2)c1	0	0	11	62*	-10	-7
NC(=O)Cn1nnc(-c2ccccc2NC(=O)c2cccnc2)n1	0	0	5	6	.	.
O=C(NC1CCCC1)C1c2ccccc2Oc2ccccc21	0	0	-2	76*	-2	-6
COc1cc(/C=N/Nc2nnc(C(C)(C)C)c(=O)n2N)ccc1O	-1	0	8	12	.	.
CC1CN(Cc2ccccc2Br)CC(C)O1 (stereo unspecified)	-1	0	0	67*	1	4
COc1ccc(/C=C(/C(=O)NC(C)(C)C)c2ccccc2)cc1	1	0	11	-10	.	.
O=C(NCc1cccnc1)C(=O)NCc1cccnc1	3	0	6	72*	5	13
COc1ccc(CCN2CCc3nc4ccncc4cc3C2)cc1	1	1	2	51*	23	34*
CN(C)c1cccc(Nc2ccnc3c(-c4ccsc4)cnn23)c1	0	0	-3	-12	.	.
Cc1csc(C(C#N)C2=NS(=O)(=O)c3ccccc32)n1 (stereo unspecified)	0	0	-19	0	.	.
C/C=C/c1ccc(OCCCNC(C)CC)c(OC)c1 (stereo unspecified)	0	0	-4	83*	-1	-4
Cc1cc2nc(C3CCN(Cc4nnnn4Cc4cccs4)CC3)[nH]c2cc1C	1	0	-3	55*	4	14
CCOC(=O)C1CCCCN1Cc1ccccc1C(F)(F)F (stereo unspecified)	0	0	-9	53*	-3	6
SMILES	GPR151 activ	FBW7 act	TEAD-YAP block	MITF inh	MITF inh conf	AS interf ctr	others
CN1C(=O)[C@H]2CN(C(=O)NCc3ccccc3)CCN2C(=O)[C@@H]1Cc1ccccc1	0	1	3	80*	68*	-3	AS interf DR=>6.5
COc1ccc(CN2CCC(N3CC(C)OC(C)C3)CC2)cc1 (stereo unspecified)	-1	0	1	87*	-4	0
CC1CN(CC(=O)Nc2ccc(F)cc2)CC(C)O1 (stereo unspecified)	3	0	4	55*	13	13
CCOC(=O)c1sc(N)c(C#N)c1COC(=O)CCCN1C(=O)c2ccccc2C1=O	0	0	0	17	.	.
COc1ccc(C)cc1NC(=O)C(C(C)C)N1C(=O)c2ccccc2C1=O (stereo unspecified)	0	0	5	71*	0	-2
CCOc1ccc(/C=N/n2c(C)nc3ccccc3c2=O)cc1	-1	0	0	-4	.	.
COc1ccc(NC(=O)NNC(=O)c2cc(C3CC3)nc3ccccc23)c(OC)c1	1	0	-2	61*	6	20
COc1ccc(CN2CCN(Cc3ccco3)CC2)c(OC)c1	2	0	4	73*	14	15
CC(O)CNc1nc2c(c(=O)n(Cc3ccccc3F)c(=O)n2C)n1C (stereo unspecified)	0	0	0	61*	6	11
COc1cccc(C2=CC(c3ccc(OC)c(OC)c3OC)n3ncnc3N2)c1 (stereo unspecified)	1	0	-12	-9	.	.
COc1ccc2nc(CN3CCN(C(=O)C4CC4)CC3)[nH]c2c1	0	0	-6	68*	13	13
Cc1cc(Cl)cc(C)c1OCCN1CCNCC1	3	0	0	55*	-4	-4
CCOC(=O)c1cc(CC)sc1NC(=O)c1cc([N+](=O)[O-])ccc1Cl	3	0	6	60*	5	7
CCOc1cccc(OCCOCCNCCCOC)c1	-2	0	-15	23	.	.
c1ccc(C2CCC(N3CCN(C4CCCCCC4)CC3)CC2)cc1 (stereo unspecified)	-1	0	-3	63*	2	15
O=C(Oc1ccccc1)c1cc2ccccc2oc1=O	0	0	-3	-2	.	.
c1ccc(CCCN2CCN(C3C4CC5CC(C4)CC3C5)CC2)cc1 (stereo unspecified)	-1	0	4	70*	2	7
CC(C)(C)C(=O)N1CCC(c2nc3c(nnn3Cc3ccccc3)c(=O)[nH]2)CC1	-1	0	4	71*	9	11
Cc1ncn(-c2ccc(Nc3ncc(Cl)c(-c4cn[nH]c4)n3)cc2)n1	0	0	7	-4	.	.
C[C@H](O)[C@H]1NC(=O)[C@H]2CN(C(=O)NCc3ccccc3)CCN2C1=O	-1	1	6	75*	71*	-13	AS interf DR=>6.5
CCN(CC)CC(=O)Nc1ccc(OC)cc1	-1	1	-9	52*	28*	18	AS interf DR=>6.5
Cc1ccc(S(=O)(=O)CCC(=O)OCc2csc(-c3ccccc3)n2)cc1	1	0	-10	0	.	.
CS(=O)(=O)N1CCN(CC(=O)c2ccco2)CC1	2	0	5	57*	14	12
COc1cc(CN2CCCC(C(=O)N3CCCCCC3)C2)cc(OC)c1OC (stereo unspecified)	0	0	0	61*	-7	-9
CCN(CC(=O)Nc1nc2c(s1)C(=O)CC(C)(C)C2)c1ccccc1	1	0	9	12	.	.
